According to PubChem BioAssay AID1159580 (chemical genetic matrix, 2015):
Screen size: about 5,500 compounds; about 2,000 (36%) were called active. Inconclusive results (about 18%) are left out. Rule as the data show it: active = normalized growth mostly below about 0.91 (no sharp cut-off); inconclusive = no clear call, values can overlap the other calls; inactive = mostly above about 0.92. This is one part of the list.

Experiment: chemical genetic growth profiling, strain panel (AID 1159580);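 also: tested at 20 µM; growth read once vehicle control cultures reached saturation at 30 °C; 1 = growth at the plate median or of vehicle wells; lower values mean less growth of the strain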
Details: S. cerevisiae deletion strains, growth OD
[1] = locus YDL101C, strain DUN1, hits give low values
[2] = locus YHR030C, strain SLT2, hits give low values
[3] = locus YAR019C, strain CDC15, hits give low values
[4] = locus YBL105C, strain PKC1, hits give low values
[5] = locus YBR136W, strain MEC1, hits give low values
[6] = locus YBR160W, strain CDC28, hits give low values
[7] = locus YDL017W, strain CDC7, hits give low values
[8] = locus YDL028C, strain MPS1, hits give low values
[9] = locus YDL108W, strain KIN28, hits give low values
[10] = locus YDL214C, strain PRR2, hits give low values
[11] = locus YDR052C, strain DBF4, hits give low values
[12] = locus YDR054C, strain cdc34, hits give low values
[13] = locus YDR226W, strain ADK1, hits give low values
[14] = locus YER123W, strain YCK3, hits give low values
[15] = locus YFR003C, strain YPI1, hits give low values
[16] = locus YGR040W, strain KSS1, hits give low values
[17] = locus YGR052W, strain FMP48, hits give low values
[18] = locus YGR092W, strain DBF2, hits give low values
[19] = locus YIL147C, strain SLN1, hits give low values
[20] = locus YJL095W, strain BCK1, hits give low values
[21] = locus YJL128C, strain PBS2, hits give low values
[22] = locus YJR016C, strain ILV3, hits give low values
[23] = locus YJR066W, strain TOR1 (second series), hits give low values
[24] = locus YJR066W, strain TOR1, hits give low values
[25] = locus YKL048C, strain ELM1, hits give low values
[26] = locus YKL067W, strain YNK1, hits give low values
[27] = locus YKL101W, strain HSL1, hits give low values
[28] = locus YKL203C, strain TOR2, hits give low values
[29] = locus YLR113W, strain HOG1, hits give low values
[30] = locus YLR133W, strain CKI1, hits give low values
[31] = locus YLR403W, strain SFP1, hits give low values
[32] = locus YML070W, strain DAK1, hits give low values
[33] = locus YMR001C, strain CDC5, hits give low values
[34] = locus YMR205C, strain PFK2 (second series), hits give low values
[35] = locus YNL006W, strain LST8, hits give low values
[36] = locus YNL020C, strain ARK1, hits give low values
[37] = locus YNL161W, strain CBK1, hits give low values
[38] = locus YNL183C, strain NPR1, hits give low values
[39] = locus YNL207W, strain RIO2, hits give low values
[40] = locus YOR119C, strain RIO1, hits give low values
[41] = locus YOR329C, strain SCD5, hits give low values
[42] = locus YPL153C, strain RAD53, hits give low values
[43] = locus YPL209C, strain IPL1, hits give low values
[44] = locus YPL256C, strain CLN2, hits give low values
[45] = locus YPR106W, strain ISR1, hits give low values
[46] = locus YPR111W, strain DBF20, hits give low values
[47] = strain NNK1, hits give low values
[48] = locus YBR135W, strain CKS1, hits give low values
[49] = locus YDL132W, strain cdc53, hits give low values
[50] = locus YDR477W, strain SNF1, hits give low values
[51] = locus YER133W, strain GLC7, hits give low values
[52] = locus YFL009W, strain cdc4, hits give low values
[53] = locus YFL029C, strain CAK1, hits give low values
[54] = locus YFR019W, strain FAB1, hits give low values
[55] = locus YFR028C, strain CDC14, hits give low values
[56] = locus YHR079C, strain IRE1, hits give low values
[57] = locus YHR082C, strain KSP1, hits give low values
[58] = locus YHR205W, strain SCH9, hits give low values
[59] = locus YJL157C, strain FAR1, hits give low values
[60] = locus YKL193C, strain SDS22, hits give low values
[61] = locus YMR277W, strain FCP1, hits give low values
[62] = locus YNL222W, strain SSU72, hits give low values
[63] = locus YNL307C, strain MCK1 (second series), hits give low values
[64] = locus YOL078W, strain AVO1, hits give low values
[65] = locus YOL136C, strain PFK27, hits give low values
[66] = locus YOR061W, strain CKA2, hits give low values
[67] = locus YOR231W, strain MKK1, hits give low values
[68] = locus YPL031C, strain PHO85, hits give low values
[69] = locus YPL204W, strain HRR25, hits give low values
[70] = locus YPR025C, strain CCL1, hits give low values
[71] = strain TSCII, hits give low values

Measured: normalized growth

CC1CC(=O)Nc2ccccc2N1C(=O)c1ccc([N+](=O)[O-])cc1 (configuration not stated)
inactive: locus YAL013W, strain DEP1, hits give low values 1.01 | locus YBR229C, strain ROT2, hits give low values 1.01 | locus YCL061C, strain MRC1, hits give low values 1.02 | [1] 1.05 | locus YDL134C, strain PPH21, hits give low values 1.01 | locus YDR150W, strain NUM1, hits give low values 0.937 | locus YEL061C, strain CIN8, hits give low values 0.991 | locus YGR078C, strain PAC10, hits give low values 1.03 | [2] 1.01 | locus YHR087W, strain rtc3, hits give low values 0.978 | locus YJL187C, strain SWE1, hits give low values 1.01 | locus YJR043C, strain POL32, hits give low values 1.02 | locus YJR075W, strain HOC1, hits give low values 1.01 | locus YLR039C, strain RIC1, hits give low values 1.03 | locus YLR058C, strain SHM2 (second series), hits give low values 0.998 | locus YLR085C, strain ARP6, hits give low values 1.03 | locus YLR262C, strain YPT6, hits give low values 1 | locus YML094W, strain GIM5, hits give low values 1.02 | locus YMR219W, strain ESC1, hits give low values 1.01 | locus YMR263W, strain SAP30, hits give low values 1.05 | locus YNL153C, strain GIM3, hits give low values 1.02 | locus YNL298W, strain CLA4 (second series), hits give low values 1.05 | locus YNL322C, strain KRE1, hits give low values 1 | locus YNR030W, strain Alg12, hits give low values 1.02 | locus YOL006C, strain TOP1, hits give low values 1.01 | locus YPL055C, strain LGE1, hits give low values 0.996 | locus YPL241C, strain CIN2, hits give low values 1.02 | locus YPR135W, strain CTF4, hits give low values 1.03

CC(C)/C(=N/OC(=O)c1ccc([N+](=O)[O-])cc1)c1ccccc1
active: [10] 0.148 | [16] 0.231 | [2] 0.337 | [23] 0.137 | [27] 0.242 | [29] 0.604 | [30] 0.175 | [31] 0.0636 | [33] 0.384 | [34] 0.126 | [35] 0.507 | [36] 0.174 | [37] 0.378 | [41] 0.637 | [44] 0.582
inactive: [3] 0.974 | [4] 0.965 | [5] 0.967 | [6] 0.957 | [7] 0.963 | [8] 0.955 | [1] 0.952 | [9] 0.962 | [11] 0.979 | [12] 0.955 | [13] 0.949 | [14] 0.909 | [15] 0.96 | [17] 0.814 | [18] 0.843 | [19] 0.96 | [20] 0.745 | [21] 0.943 | [22] 0.957 | [24] 0.769 | [25] 0.991 | [26] 0.911 | [28] 0.802 | [32] 0.909 | [38] 0.595 | [39] 0.955 | [40] 0.814 | [42] 0.671 | [43] 0.966 | [45] 0.978 | [46] 0.972 | [47] 0.97

N/C(=N/OC(=O)c1cnn(-c2ccc([N+](=O)[O-])cc2)c1C(F)(F)F)c1ccc(Cl)cc1
inactive: [3] 0.985 | [4] 0.972 | [48] 0.964 | [5] 0.971 | [6] 0.974 | [7] 0.984 | [8] 0.985 | [1] 0.992 | [9] 0.975 | [49] 0.974 | [10] 0.937 | [11] 0.983 | [12] 0.97 | [13] 0.982 | [50] 0.944 | [14] 0.96 | [51] 0.82 | [52] 0.982 | [53] 0.973 | [15] 0.98 | [54] 0.974 | [55] 0.979 | [16] 0.916 | [17] 1.06 | [18] 0.964 | [2] 1.01 | [56] 1.04 | [57] 1.07 | [58] 0.699 | [19] 0.979 | [20] 1.04 | [21] 0.98 | [59] 0.973 | [22] 0.976 | [23] 0.955 | [24] 1.01 | [25] 0.993 | [26] 0.972 | [27] 0.983 | [60] 0.982 | [28] 1.04 | [29] 0.98 | [30] 0.881 | [31] 0.74 | [32] 0.92 | [33] 0.981 | [34] 0.886 | [61] 0.981 | [35] 0.99 | [36] 0.989 | [37] 0.979 | [38] 1.01 | [39] 0.98 | [62] 0.969 | [63] 0.987 | [64] 0.969 | [65] 0.979 | [66] 0.912 | [40] 1.06 | [67] 0.961 | [41] 0.985 | [68] 0.974 | [42] 0.976 | [69] 1.01 | [43] 0.978 | [44] 0.961 | [70] 0.973 | [45] 0.993 | [46] 0.976 | [47] 0.995 | [71] 0.989

N/C(=N/OC(=O)c1ccc([N+](=O)[O-])cc1)c1c(Cl)cccc1Cl
inactive: [3] 0.939 | [4] 0.946 | [48] 0.949 | [5] 0.941 | [6] 0.967 | [7] 0.958 | [8] 0.948 | [1] 0.975 | [9] 0.952 | [49] 0.938 | [10] 0.91 | [11] 0.955 | [12] 0.94 | [13] 0.944 | [50] 0.764 | [14] 0.936 | [51] 0.805 | [52] 0.935 | [53] 0.953 | [15] 0.95 | [54] 0.825 | [55] 0.942 | [16] 0.848 | [17] 0.71 | [56] 0.536 | [57] 0.872 | [19] 0.94 | [21] 0.973 | [59] 0.863 | [22] 0.942 | [24] 0.642 | [25] 1.02 | [26] 0.924 | [27] 0.911 | [60] 0.935 | [28] 0.758 | [30] 0.898 | [31] 0.69 | [32] 0.883 | [33] 0.941 | [34] 0.905 | [61] 0.921 | [35] 0.958 | [36] 0.881 | [37] 0.954 | [38] 0.578 | [39] 0.915 | [62] 0.954 | [64] 0.938 | [65] 0.936 | [66] 0.919 | [40] 0.746 | [41] 0.954 | [68] 0.7 | [42] 0.693 | [69] 0.671 | [43] 0.955 | [70] 0.955 | [45] 0.984 | [46] 0.979 | [47] 0.982 | [71] 0.942
active: [18] 0.465 | [2] 0.268 | [58] 0.449 | [20] 0.418 | [23] 0.598 | [29] 0.661 | [63] 0.613 | [67] 0.57 | [44] 0.733
